# Results filed as inconclusive are left out. Activity calls are given as the source filed them. Calls come from the whole dose curve.
# Assay: Primary qHTS to identify inhibitors of SARS-CoV-2 cell entry (AID 1645846); note: nearly all actives have a fitted effect of over 45% in size
# Conditions: SARS-CoV-2 pseudovirus cell entry assay, luminescence; activity change, negative = inhibition: at 57.1 µM (top of the series) unless noted
# Procedure, shortened: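 Entry measured by luciferase signal 48 h after adding SARS-CoV-2-S pseudotyped MLV particles to HEK293-ACE2 cells preincubated 1 h with compounds. Normalisation: bald particles and spike particles.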
# Potency is the fitted concentration of half-maximal effect.
Structure (SMILES),Potency,"activity change, negative = inhibition"
COc1ccc(N2C(=O)N(c3c(C)cccc3Cl)Cc3cnc(Nc4ccc(C5CCN(C)CC5)cc4OC)nc32)nc1,35.5 µM (active),
CN(C)CCNC(=O)NC[C@H]1CC[C@@H]2[C@H](O1)c1cc(C(F)(F)F)ccc1N[C@H]2c1ccccc1,25.1 µM (active),
CC(C)S(=O)(=O)c1ccc2nccc(Nc3ccc4scnc4c3)c2c1,,-14.4%
CN(Cc1ccc(/C=C/C(=O)NO)cc1)CC12CC3CC(CC(C3)C1)C2,5.01 µM (active),
COc1ccc(/C=C\c2cc(OC)c(OC)c(OC)c2)cc1O,,-68.5%
CNC(=O)c1cccc2cc(Oc3ccnc4cc(OCC5(N)CC5)c(OC)cc34)ccc12,,-98.2%
O=C(CCCCCCNC(=O)c1cnc(N(c2ccccc2)c2ccccc2Cl)nc1)NO,,2.82%
CNC(=O)Cn1cc(-c2ccc3c(c2)C(F)CC32NC(=O)N(CC(=O)N(Cc3ccc(F)cc3)C(C)C(F)(F)F)C2=O)cn1 (centres undefined),,-52.5%
C[C@@H]1COCCN1c1cc(C2(S(C)(=N)=O)CC2)nc(-c2ccnc3[nH]ccc23)n1 (some centres undefined),10 µM (active),
CN1CCN(c2ccc(OC(F)(F)F)c(Nc3ncc4c(n3)-c3c(c(C(N)=O)nn3CCO)CC4)c2)CC1,,-77.5%
CCn1c(=O)c(-c2ccc(-c3cncc(C)n3)cc2Cl)cc2cnc(NCCC3CCN(C)CC3)nc21,3.16 µM (active),
CNCCn1c(=O)c2cc(OC)c(OC)cc2c2cnc3cc4c(cc3c21)OCO4,,-98.1% [at 11.3 µM]
Cn1cc(-c2cnn3c(N)c(Br)c([C@@H]4CCCNC4)nc23)cn1,35.5 µM (active),
CC(=O)c1cnc2ccc(-c3cc(Cl)c(O)c(Cl)c3)nc2c1NC1CCC(CN(C)C)CC1 (centres undefined),,-98.1% [at 11.3 µM]
Cc1ccc(NS(=O)(=O)c2cccc(C#N)c2)c2[nH]cc(C#N)c12,,-10.5%
CC(=O)NCC(=O)N1[C@@H]2CC[C@H]1c1ccc(Nc3ncc(C(F)(F)F)c(NC4CCC4)n3)cc12,3.16 µM (active),
COc1cc([C@@H]2c3cc4c(cc3[C@@H](O[C@@H]3O[C@@H]5CO[C@@H](c6cccs6)O[C@H]5[C@H](O)[C@H]3O)[C@H]3COC(=O)[C@H]23)OCO4)cc(OC)c1O,,-96.2%
Fc1cccc(-n2cnc3c(NCc4nc5c(F)c(F)ccc5[nH]4)nc(N4CCOCC4)nc32)c1,,-62.7%
Cc1ccc(NC(=O)NCc2ccc3c(c2)CN(C2CCC(=O)NC2=O)C3=O)cc1Cl (centres undefined),,-96.8%
C/C(=N\NC(=S)N1CCC1)c1ccccn1,,-96.5%

Structure (SMILES),Potency,"activity change, negative = inhibition"
Cc1nc([C@](C)(O)CO)sc1-c1cnc(N)c(O[C@H](C)c2cc(F)ccc2-n2nccn2)c1,22.4 µM (active),
Cc1cc(CS(=O)(=O)c2ccccc2)cc(OCc2ccc(CN3CCC[C@@H]3CO)cc2)c1,12.6 µM (active),
COc1ncc(-c2ccc3c(Nc4cc(Oc5cc(F)cc(F)c5)cc(C(=O)O)c4)c(S(=O)(=O)NC4CC4)cnc3c2)c(OC)n1,,-25%
O=C(/C=C/c1cccnc1)NCCCCC1CCN(C(=O)c2ccccc2)CC1,,-96.7%
CC(C)(C)C[C@H]1N[C@@H](C(=O)NC2CCC(O)CC2)[C@H](c2cccc(Cl)c2F)[C@@]12C(=O)Nc1cc(Cl)ccc12 (some centres undefined),28.2 µM (active),
Cc1ccc(S(=O)(=O)Cc2nc(-c3ccc(C(=O)NCc4cccnc4)cc3)oc2C)cc1,,-96.2%
FC(F)(F)c1ccc(CNc2ccc(Cc3c[nH]c4ncccc34)cn2)cc1,20 µM (active),
CCCCN(CCCC)C(=O)CN1C[C@H](c2ccc3c(c2)OCO3)[C@@H](C(=O)O)[C@@H]1c1ccc(OC)cc1,,-74.4%
O=C1NC(=O)[C@@H](c2cn3c4c(cccc24)CCC3)[C@@H]1c1c[nH]c2ccccc12,,-73.3%
CNCc1ccc(C)c(NC(=O)c2ccc(Nc3nc(-c4ccccc4)c4ccccc4n3)cc2)c1,14.1 µM (active),
C=CC(=O)Nc1cccc(C)c1Nc1ncc2cc(-c3c(Cl)c(OC)cc(OC)c3Cl)ccc2n1,,-95%
COc1ccccc1C(=O)Nc1cc2c(cc1N1CCCCC1)n(C)c(=O)n2C,,-21.1%
CC1=C(CO)C(=O)O[C@@H]([C@@H](C)[C@H]2CC[C@H]3[C@@H]4C[C@H]5O[C@]56[C@@H](O)C=CC(=O)[C@]6(C)[C@H]4CC[C@]23C)C1,1.26 µM (active),
COc1nc(OCc2cccc(-c3ccccc3)c2C)ccc1CNCCNC(C)=O,11.2 µM (active),
CCC(=C/[C@H](C)C/C=C/C(C)=C/[C@@H](C)C(=O)[C@@H](C)[C@H](O)[C@@H](C)C/C(C)=C/C(=O)O)/C=C/[C@@H]1OC(=O)C=C[C@@H]1C,,-94.2%
CN(C)CCOc1ccc(-c2nc(-c3ccc4c(c3)CC/C4=N\O)c(-c3ccncc3)[nH]2)cc1,12.6 µM (active),
COc1cc(OC)c(/C=C/S(=O)(=O)Cc2ccc(OC)c(NCC(=O)O)c2)c(OC)c1,,-75.7%
COc1nnc2ccc(N3CCC(c4ccc(OCCN5CCN(C)C(=O)[C@H]5C)cc4)CC3)nn12,inactive,
Cc1cc(CC(C)CC(C)(C)C)n(O)c(=O)c1 (centres undefined),20 µM (active),

# Reference: PubChem BioAssay (NCATS)
